Source: PubChem BioAssay (NCI)
This is part of a sample that, as a whole, favours compounds with a hit. Of some 83,000 tested, about 20% had one in any assay.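 96-well plates, one dose, 48 hours. Percent growth reported; active if below 10.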 Values without a mark were called inactive. Active and inactive are the calls of the source.

Legend:
Assay in all cases: NCI-60 one-dose screen, 48 h (100 = growth as untreated, 0 = no growth, -100 = all killed)
SK-MEL-2 melanoma = details: 10 µM unless noted
EKVX NSCLC = details: 10 µM unless noted
SN12C renal = details: 10 µM unless noted
UO-31 renal = details: 10 µM unless noted
TK-10 renal = details: 10 µM unless noted
ACHN renal = details: 10 µM unless noted
CAKI-1 renal = details: 10 µM
A498 renal = details: 10 µM unless noted
CCRF-CEM leukemia = details: 10 µM unless noted
MOLT-4 leukemia = details: 10 µM unless noted
RPMI-8226 leukemia = details: 10 µM unless noted
OVCAR-8 ovarian = details: 10 µM unless noted
OVCAR-5 ovarian = details: 10 µM unless noted
OVCAR-4 ovarian = details: 10 µM unless noted
SK-OV-3 ovarian = details: 10 µM unless noted
IGROV1 ovarian = details: 10 µM unless noted
HS 578T breast = details: 10 µM unless noted
NCI/ADR-RES ovarian = details: 10 µM unless noted
SR leukemia = details: 10 µM unless noted
OVCAR-3 ovarian = details: 10 µM unless noted

SMILES | growth (SK-MEL-2 melanoma) | growth (EKVX NSCLC) | growth (SN12C renal) | growth (UO-31 renal) | growth (TK-10 renal) | growth (ACHN renal) | growth (CAKI-1 renal) | growth (A498 renal) | growth (CCRF-CEM leukemia) | growth (MOLT-4 leukemia) | growth (RPMI-8226 leukemia) | growth (OVCAR-8 ovarian) | growth (OVCAR-5 ovarian) | growth (OVCAR-4 ovarian) | growth (SK-OV-3 ovarian) | growth (IGROV1 ovarian) | growth (HS 578T breast) | growth (NCI/ADR-RES ovarian) | growth (SR leukemia) | growth (OVCAR-3 ovarian)
Nc1nc(N)c2c(n1)NC(c1ccccc1)CC(c1ccc(Nc3nc(NCCO)nc(Nc4ccc(Cl)cc4)n3)cc1)=N2 (stereo unspecified) | 71.9% | 92.6% | 49.4% | 43.9% | 63.7% | 70.2% | 61% | 71.3% | -11.2% (active) | 1.48% (active) | -56.2% (active) | -20% (active) | 111% | 57.2% | 116% | 64.3% | 79.9% | 48.4% | – | –
Cn1c2ccccc2c2c3c(c4c5ccc(Br)cc5oc4c21)C(=O)N(O)C3=O | 98.6% | 96.6% | 92.7% | -91.6% (active) | 101% | 69.5% | 40.4% | -6.15% (active) | 14.6% | 7.13% (active) | 64.6% | 73.1% | 110% | 85.3% | 101% | 69.7% | 102% | 92.5% | – | –
CC(=O)Nc1ccc(NC(=O)Nc2cccc(-c3nc(-c4ccc(NC(=O)c5cccnc5)cc4Cl)no3)c2)cc1C(F)(F)F | -68.5% (active) | -39% (active) | -65% (active) | 52.9% | -31.7% (active) | 34.2% | -68.9% (active) | -64.8% (active) | -14.5% (active) | -30.8% (active) | – | -9.07% (active) | -49.4% (active) | -53.7% (active) | -57.9% (active) | -54% (active) | -22.9% (active) | 69.2% | -25.1% (active) | -63.7% (active)
COc1ccc2c(c1)oc1c3[nH]c4ccccc4c3c3c(c21)C(=O)N(O)C3=O | 70.8% | 92.5% | 40.5% | 22.4% | 119% | 11.5% | 19.6% | -1.48% (active) | 6.73% (active) | -2.02% (active) | 28% | 48.4% | 110% | 77.9% | 39.1% | 41.2% | 77.9% | 59.6% | – | –
CC1COc2c(N3CCN(C)CC3)c(F)cc3c(=O)c(C(=O)N/N=C/c4cc[nH]c4)cn1c23 (stereo unspecified) | 83.5% | 33.3% | 49.3% | 54% | 87.8% | 43.8% | 47.6% | 40.6% | -35.9% (active) | 9.4% (active) | 45.3% | 19.4% | 77.8% | 44.6% | 61.6% | 26.6% | 67.5% | 94.2% | – | –
O=C(Nc1cccc(-c2nc(-c3ccc(NC(=O)c4cccnc4)cc3Cl)no2)c1)Nc1ccc(NC(=O)C2CC2)c(C(F)(F)F)c1 | -55% (active) | -28% (active) | -60.8% (active) | 17.8% | -20.4% (active) | 9.95% (active) | -72.7% (active) | -69.6% (active) | -16.3% (active) | -39.7% (active) | – | -16.8% (active) | -65.6% (active) | -74.1% (active) | -48.3% (active) | -55.4% (active) | -31% (active) | 64.1% | -14.4% (active) | -74.7% (active)
CCN(CC)Cc1c(-c2cccc(OC(F)(F)F)c2)[nH]c2ccc(N3CCCC3)cc2c1=O | 106% | 90.6% | 93.3% | 77.7% | 124% | 98.4% | 77.3% | 104% | 98.4% | 69.4% | – | 96.2% | 92.5% | 101% | 111% | 79.6% | 87.3% | 92.5% | 91.4% | 104%
C#CCOc1ccccc1C(Nc1ccccc1)c1nnnn1C1CCCCC1 (stereo unspecified) | 110% | 95.9% | 104% | 78.5% | 106% | 93.9% | 59.6% | – | 92.7% | 88.3% | 89.7% | 101% | 91.9% | 94.5% | 101% | 89.6% | 95.2% | 96.1% | 98.1% | 109%
CC[C@]12C=CCN3CC[C@]4(C(=C(C(=O)OC)C1)Nc1cc5c(cc14)[C@@H]1[C@H](O5)[C@@H](O)[C@@]4(CC)CC(C(=O)OC)=C5Nc6cc(OC)ccc6[C@@]56CCN1[C@@H]46)[C@@H]32 | 32.1% | 19.1% | 16.4% | 11.9% | 14.1% | -42.5% (active) | 2.12% (active) | -65.9% (active) | 5.92% (active) | – | -23.3% (active) | 19.5% | 25.4% | 31.2% | 25% | 6.73% (active) | 11.6% | 12.4% | 5.56% (active) | –
CN(C)c1ccc(/C=N/Nc2nc(N/N=C/c3ccc(N(C)C)cc3)nc(N3CCOCC3)n2)cc1 | 98.6% | 95.4% | 89.2% | 90.7% | 110% | 104% | 96% | – | 13.3% | 96.7% | 35% | 99% | 110% | 104% | 110% | 94.6% | 97.6% | 99.8% | -13.1% (active) | 109%
O=C(CN1C(=O)CSC1=O)Nc1ccc(C(=O)/C=C/c2cc3ccccc3nc2Cl)cc1 | 88.5% | 72.1% | 83.8% | 59.5% | 92.1% | 83.5% | 63% | – | 45.5% | 36.4% | -13.2% (active) | 77.7% | 101% | 46.4% | 101% | 66.9% | 82.7% | 89.5% | 36.7% | 87.4%
O=C(Nc1cc(Cl)cc(Cl)c1)Nc1nc2ccc([N+](=O)[O-])cc2s1 | -22.2% (active) | 6.9% (active) | 2.15% (active) | 6.95% (active) | -1.5% (active) | 3.76% (active) | 6.87% (active) | – | 10.3% | 2.31% (active) | -23.8% (active) | 8.77% (active) | 24% | 10% | -2.86% (active) | 21.1% | -6.91% (active) | 2.26% (active) | -0.61% (active) | 13.8%
COc1cc(/C=C/C(=O)c2ccc(NC(=O)COc3cccc4cccnc34)cc2)cc(OC)c1OC | 96.5% | 82% | 75.4% | 67.7% | 147% | 80.2% | 84.8% | – | 26.5% | 41% | 12.9% | 79.7% | 128% | 84.3% | 118% | 69.4% | 93.8% | 71.7% | 11.4% | 47.9%
CCOP(=O)(OCC)OC[C@]12CCC(C)(C)C[C@H]1C1=CC[C@@H]3[C@@]4(C)C/C(=C\c5cccnc5)[C@H](OP(=O)(OCC)OCC)C(C)(C)[C@@H]4CC[C@@]3(C)[C@]1(C)CC2 | 45.1% | 29.9% | 29.3% | 29.9% | 37.3% | 27.8% | 31% | – | 25.3% | 9.52% (active) | -10.3% (active) | 28.9% | 50.1% | 27.6% | 34.8% | 42.6% | 61.1% | 52.3% | 3.36% (active) | 28.5%
